This is part of a sample that, as a whole, favours compounds with a hit. Of some 83,000 tested, about 20% had one in any assay.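 Negative percent growth values reflect cell death: -40 means 40% of the cells present at the start died, and -100 means all died.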 The source made the active and inactive calls. How the source made its calls: active means growth percent below 10; inactive means the rest.

In the assay the test system is SNB-75 CNS. Nature of the assay: NCI-60 one-dose screen, 48 h (100 = growth as untreated, 0 = no growth, -100 = all killed). To be noted: 10 µM unless noted.
Regarding `FC(F)(F)c1cc(-c2nnc3n2N=C(N2CCCC2)CS3)cc(C(F)(F)F)c1`, the growth is 29.6% (inactive). Regarding `Clc1ccc(C2=NN(c3ccc(Cl)cc3)C(c3cccc(Nc4ccnc5cc(Cl)ccc45)c3)C2)cc1` (stereo not given), the growth is 77.3% (inactive).

Turning to `C=CCN(/C=C/CN(CC=C)CC=C)CC=C`, the growth is 85.8% (inactive). The same measure for `COc1ccc(-c2nnc3c4[nH]cnc4ncn23)c(OC)c1`: 39.2% (inactive); for `Cc1ccc(S(=O)(=O)NCCN2c3nc4ccccc4cc3Sc3cc4ccccc4nc32)cc1`: -13% (active); for `O=C(CNC(=O)c1cccc2ccccc12)Nc1ccccc1Oc1cccc(O)c1`: 4.28% [5 µM] (active).

Regarding `COc1ccc2c(=O)c(OC)c(-c3cc(OC)c(OC)c(OC)c3)oc2c1`, the growth is 79.5% (inactive).

Regarding `COc1cnc2c(c1)C(=O)c1c-2n(CCCN2CCC(O)CC2)c(=O)c2cc(F)ccc12`, the growth is -16.9% (active). On to `O=C(/C=C/c1c(-c2ccccc2)[nH]c2ccccc12)S(=O)(=O)c1ccccc1`, for which the growth was 84.5% (inactive). In the case of `O=C(Nc1nc2c(C(F)(F)F)cccc2s1)c1cc(Cl)ccc1O`, the growth is 14% (inactive). The same measure for `CCN(CC)CCOCC[C@H]1CC[C@H]2[C@@H]3[C@H](C)Cc4cc(OS(N)(=O)=O)ccc4[C@H]3CC[C@]12C`: -42.7% (active). The same measure for `NS(=O)(=O)c1ccc(N2CC(c3nc4ccccc4[nH]3)CC2=O)cc1` (stereo not given): 67.9% (inactive); for `COc1cnc2c(c1)C(=O)c1c-2n(CCCN2CCCC2)c(=O)c2cc(F)ccc12`: -18.9% (active); for `COc1ccc(-n2cnc3cc(C(=O)N4CCCCC4)ccc32)cc1`: 86.6% (inactive). The same measure for `COc1cc(-c2n[nH]nc2-c2ccccn2)cc(OC)c1OC`: 88.1% (inactive); for `COc1cc(C2=NN(C=O)C(c3cccc(Nc4ccnc5cc(Cl)ccc45)c3)C2)cc(OC)c1OC` (stereo not given): 74.3% (inactive).

Consider `Cc1sc2nc(NCc3ccccc3)[nH]c(=O)c2c1C`, for which the growth is 46.1% (inactive). Take `CC(=O)N1N=C(c2ccc(Nc3nc(NCCO)nc(NCCO)n3)cc2)CC1c1ccc(Cl)cc1` (stereo not given): the growth was 84.7% (inactive). The same measure for `COc1ccc(N2CCN(CC(=O)N3CCN(c4nnc(-c5ccc(Cl)cc5)c(-c5ccc(Cl)cc5)n4)CC3)CC2)cc1`: 76.3% (inactive); for `C1CCC(C(CC2CCCCN2)C2CCCCC2)CC1` (stereo not given): 7.79% (active); for `Cc1cc2c(cc1C)[n+](Cc1ccc3ccccc3c1)cn2Cc1ccc2ccccc2c1`: -73.6% (active).

In the case of `COc1ccc(Oc2ccccc2NC(=O)CNC(=O)c2cccc3ccccc23)cc1`, the growth is 41.6% [5 µM] (inactive). The same measure for `COc1cccc(N2CCN(CC(=O)N3CCN(c4nnc(-c5ccc(Cl)cc5)c(-c5ccc(Cl)cc5)n4)CC3)CC2)c1`: 76.3% (inactive); for `CC(=O)N1N=C(c2ccc3c(c2)OCO3)CC1c1c(C)nn(-c2ccccc2)c1N(C)Cc1ccccc1` (stereo not given): 78.7% (inactive). On to `COc1ccc(C(=O)/C=C/c2cccc(Nc3ccnc4cc(Cl)ccc34)c2)cc1`, for which the growth was -1.22% (active).

For the molecule `COc1cc(C2CC(C3C(=O)N(C)C(=O)N(C)C3=O)=NN2c2cc(Cl)cc(Cl)c2)cc(OC)c1OC` (stereo not given), the growth was 100% (inactive). The same measure for `O=C1NC(=O)/C(=C\c2ccco2)S1`: 97.7% (inactive). The same measure for `COc1ccc2nc(-c3ccc(Cl)cc3)cc(-c3nnc(SCC(=O)Nc4ccc(C(C)=O)cc4)n3-c3ccccc3)c2c1`: 81% (inactive); for `O=C(CNC(=O)c1cccc2ccccc12)Nc1ccccc1Cc1ccccc1`: 32% [5 µM] (inactive). The same measure for `CCCCc1n(Cc2ccc3ccccc3c2)cc[n+]1Cc1ccc2ccccc2c1`: -18% (active); for `COc1cc(C2CC(C3C(=O)N(C)C(=O)N(C)C3=O)=NN2C=O)cc(OC)c1OC` (stereo not given): 94.8% (inactive). Take `Nc1ncnc2c1CN(Cc1ccccc1)CC2`: the growth was 89% (inactive). The same measure for `CCOC(=O)c1sc(NC(=O)COc2cccc(/C=C3\Cc4ccc(Cl)cc4C3=O)c2)nc1C`: 113% (inactive). The same measure for `COC(=O)[C@H](CCCCNC(=O)OCc1ccccc1)NC(=O)[C@@H](NC(=O)Nc1cc(C(F)(F)F)cc(C(F)(F)F)c1)C(C)C`: -88.7% [100 µM] (active); for `CCN(CC)c1ccc(C(=C2C=CC(=[N+](CC)Cc3cccc(S(=O)(=O)O)c3)C=C2)c2ccc(N(CC)Cc3cccc(S(=O)(=O)O)c3)cc2)cc1`: 33.2% (inactive); for `O=C(CNC(=O)c1cccc2ccccc12)Nc1ccccc1Oc1ccc(O)cc1`: 19.7% [5 µM] (inactive). The same measure for `COc1cc(C(=O)/C=C/c2cccc(Nc3ccnc4cc(Cl)ccc34)c2)cc(OC)c1OC`: 16.4% (inactive); for `CN1C(=O)C(C2=NN(C=O)C(c3ccc(F)cc3)C2)C(=O)N(C)C1=O` (stereo not given): 93.5% (inactive); for `O=CN1N=C(c2ccc(Nc3ccnc4cc(Cl)ccc34)cc2)CC1c1ccc(Cl)cc1` (stereo not given): 4.26% (active).

In the case of `COc1cccc(-c2nc3cc(NC(=O)c4ccc(Cl)c(C#N)c4)ccc3o2)c1`, the growth is -2.82% (active).
